# Tests used:
# Assay in all cases: DAPPL (digital affinity profiling via proximity ligation, sequencing); 10 mM Tris-HCl pH 7.5, 50 mM NaCl, 1 mM DTT, 4% glycerol, room temperature, 30 min; GST-TFs on glutathione beads, 16-mer random dsDNA library, 0.1% formaldehyde crosslink after washing; high values mean tight binding
# FEV = biological target: T1, FEV (Homo sapiens, UniProt Q99581 1-238); details: protein: recombinant; tags: N-terminal GST; dsDNA, one strand shown
# T1 sequence: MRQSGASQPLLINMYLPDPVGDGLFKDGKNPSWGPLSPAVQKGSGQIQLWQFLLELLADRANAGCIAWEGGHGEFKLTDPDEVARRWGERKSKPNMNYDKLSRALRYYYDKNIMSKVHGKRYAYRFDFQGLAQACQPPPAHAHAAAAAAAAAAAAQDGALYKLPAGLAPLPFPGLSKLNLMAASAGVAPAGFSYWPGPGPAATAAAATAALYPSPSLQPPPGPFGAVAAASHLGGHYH
# Method in brief: (§1)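 Human transcription factors fused to GST were expressed in yeast, captured on glutathione beads, given DNA barcodes and pooled with a GST-only negative control. Pools were incubated with 200 nmole of a 16-mer random double-stranded DNA library in Tris/NaCl/DTT/glycerol buffer at room temperature for 30 min. They were then washed, crosslinked with 0.1% formaldehyde, proximity-ligated (BsaI/T4 ligase, 1 h, 37 °C), PCR-amplified and sequenced on an Illumina NextSeq500. Binding signal is each 6-mer's read frequency for a factor divided by its frequency for the GST control.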
# ETV5 = ETV5 (Homo sapiens, UniProt P41161 1-510); details: protein: recombinant; tags: N-terminal GST; dsDNA, one strand shown
# Method in brief: as §1
# HSF1 = HSF1 (Homo sapiens, UniProt Q00613 1-529); details: protein: recombinant; tags: N-terminal GST; chain copies: 3; dsDNA, one strand shown
# Method in brief: as §1
# SPIC = biological target: T2, SPIC (Homo sapiens, UniProt Q8N5J4 1-248); details: protein: recombinant; tags: N-terminal GST; dsDNA, one strand shown
# T2 sequence: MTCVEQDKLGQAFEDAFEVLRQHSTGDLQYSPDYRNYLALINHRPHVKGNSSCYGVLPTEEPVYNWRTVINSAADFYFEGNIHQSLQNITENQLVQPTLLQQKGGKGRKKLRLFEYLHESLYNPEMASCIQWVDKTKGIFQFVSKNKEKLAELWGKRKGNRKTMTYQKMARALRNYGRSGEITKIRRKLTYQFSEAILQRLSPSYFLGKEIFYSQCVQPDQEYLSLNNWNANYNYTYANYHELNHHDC
# Method in brief: as §1
# ELF4 = ELF4 (Homo sapiens, UniProt Q99607 1-663); details: protein: recombinant; tags: N-terminal GST; dsDNA, one strand shown
# Method in brief: as §1
# ELK4 = biological target: T3, ELK4 (Homo sapiens, UniProt P28324-2 1-405); details: protein: recombinant; tags: N-terminal GST; dsDNA, one strand shown
# T3 sequence: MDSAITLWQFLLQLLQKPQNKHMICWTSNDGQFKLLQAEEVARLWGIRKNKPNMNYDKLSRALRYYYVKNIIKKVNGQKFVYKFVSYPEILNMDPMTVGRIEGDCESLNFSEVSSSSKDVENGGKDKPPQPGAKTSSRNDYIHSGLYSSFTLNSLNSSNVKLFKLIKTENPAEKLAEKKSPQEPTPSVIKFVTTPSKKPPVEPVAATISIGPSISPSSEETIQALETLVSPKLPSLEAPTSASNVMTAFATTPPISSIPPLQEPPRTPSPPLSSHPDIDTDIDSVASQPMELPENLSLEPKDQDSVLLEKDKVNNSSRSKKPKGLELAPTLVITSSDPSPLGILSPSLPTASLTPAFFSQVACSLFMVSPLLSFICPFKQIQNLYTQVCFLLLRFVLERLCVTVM
# Method in brief: as §1
# ETV2 = biological target: T4, ETV2 (Homo sapiens, UniProt O00321 1-342); details: protein: recombinant; tags: N-terminal GST; dsDNA, one strand shown
# T4 sequence: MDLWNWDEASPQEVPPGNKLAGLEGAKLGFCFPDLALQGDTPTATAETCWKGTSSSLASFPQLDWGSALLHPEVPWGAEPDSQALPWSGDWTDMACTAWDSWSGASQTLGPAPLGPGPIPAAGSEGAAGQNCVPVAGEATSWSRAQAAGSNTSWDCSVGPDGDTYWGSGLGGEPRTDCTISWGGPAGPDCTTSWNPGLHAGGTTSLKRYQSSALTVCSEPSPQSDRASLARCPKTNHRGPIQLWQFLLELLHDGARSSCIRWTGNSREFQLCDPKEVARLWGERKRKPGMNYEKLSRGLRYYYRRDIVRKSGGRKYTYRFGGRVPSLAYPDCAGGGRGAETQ
# Method in brief: as §1
# ELF3 = biological target: T5, ELF3 (Homo sapiens, UniProt P78545 1-371); details: protein: recombinant; tags: N-terminal GST; dsDNA, one strand shown
# T5 sequence: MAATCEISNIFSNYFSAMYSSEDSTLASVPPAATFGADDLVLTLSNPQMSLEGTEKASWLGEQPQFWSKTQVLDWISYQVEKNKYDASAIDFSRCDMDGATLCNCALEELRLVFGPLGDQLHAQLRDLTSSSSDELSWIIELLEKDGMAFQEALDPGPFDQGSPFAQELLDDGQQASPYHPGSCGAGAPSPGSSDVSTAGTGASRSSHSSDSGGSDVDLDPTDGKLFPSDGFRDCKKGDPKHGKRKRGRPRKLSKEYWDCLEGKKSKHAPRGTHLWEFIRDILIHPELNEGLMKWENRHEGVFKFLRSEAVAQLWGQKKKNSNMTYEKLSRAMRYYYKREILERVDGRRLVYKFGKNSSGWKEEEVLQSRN
# Method in brief: as §1
# CRX = CRX (Homo sapiens, UniProt O43186 1-299); details: protein: recombinant; tags: N-terminal GST; dsDNA, one strand shown
# Method in brief: as §1
# ETV1 = ETV1 (Homo sapiens, UniProt P50549 1-477); details: protein: recombinant; tags: N-terminal GST; dsDNA, one strand shown
# Method in brief: as §1
# ELF4, sequence (Q99607 whole entry): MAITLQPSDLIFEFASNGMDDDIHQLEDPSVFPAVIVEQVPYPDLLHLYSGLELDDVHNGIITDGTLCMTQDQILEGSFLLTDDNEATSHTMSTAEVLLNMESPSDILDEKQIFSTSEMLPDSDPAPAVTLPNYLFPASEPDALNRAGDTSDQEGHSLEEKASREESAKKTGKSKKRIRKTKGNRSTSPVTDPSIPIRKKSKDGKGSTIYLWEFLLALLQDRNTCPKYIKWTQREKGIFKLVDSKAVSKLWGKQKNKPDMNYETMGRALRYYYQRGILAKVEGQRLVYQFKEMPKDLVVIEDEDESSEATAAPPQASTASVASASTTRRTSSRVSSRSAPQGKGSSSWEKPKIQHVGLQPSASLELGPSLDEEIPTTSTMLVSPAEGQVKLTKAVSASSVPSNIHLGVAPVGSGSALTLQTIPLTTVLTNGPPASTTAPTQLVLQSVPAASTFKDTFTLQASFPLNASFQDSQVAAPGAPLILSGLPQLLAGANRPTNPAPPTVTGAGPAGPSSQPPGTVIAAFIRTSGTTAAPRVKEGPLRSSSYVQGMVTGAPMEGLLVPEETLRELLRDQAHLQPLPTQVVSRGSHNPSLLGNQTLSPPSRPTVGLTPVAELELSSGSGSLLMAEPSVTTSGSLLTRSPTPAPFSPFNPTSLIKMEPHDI
# ETV1, sequence (P50549 whole entry): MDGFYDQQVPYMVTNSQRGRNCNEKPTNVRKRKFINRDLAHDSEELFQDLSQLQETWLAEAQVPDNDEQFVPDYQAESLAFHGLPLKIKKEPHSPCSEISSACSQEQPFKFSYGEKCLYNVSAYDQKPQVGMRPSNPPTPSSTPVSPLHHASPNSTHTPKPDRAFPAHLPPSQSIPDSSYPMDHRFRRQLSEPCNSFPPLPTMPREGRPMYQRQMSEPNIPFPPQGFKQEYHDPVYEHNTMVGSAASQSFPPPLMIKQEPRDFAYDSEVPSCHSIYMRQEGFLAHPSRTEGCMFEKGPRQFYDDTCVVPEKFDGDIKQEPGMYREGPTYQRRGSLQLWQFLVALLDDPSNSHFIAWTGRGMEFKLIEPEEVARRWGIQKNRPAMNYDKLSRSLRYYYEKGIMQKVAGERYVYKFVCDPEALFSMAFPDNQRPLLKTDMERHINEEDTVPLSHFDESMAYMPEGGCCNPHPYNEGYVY
# HSF1, sequence (Q00613 whole entry): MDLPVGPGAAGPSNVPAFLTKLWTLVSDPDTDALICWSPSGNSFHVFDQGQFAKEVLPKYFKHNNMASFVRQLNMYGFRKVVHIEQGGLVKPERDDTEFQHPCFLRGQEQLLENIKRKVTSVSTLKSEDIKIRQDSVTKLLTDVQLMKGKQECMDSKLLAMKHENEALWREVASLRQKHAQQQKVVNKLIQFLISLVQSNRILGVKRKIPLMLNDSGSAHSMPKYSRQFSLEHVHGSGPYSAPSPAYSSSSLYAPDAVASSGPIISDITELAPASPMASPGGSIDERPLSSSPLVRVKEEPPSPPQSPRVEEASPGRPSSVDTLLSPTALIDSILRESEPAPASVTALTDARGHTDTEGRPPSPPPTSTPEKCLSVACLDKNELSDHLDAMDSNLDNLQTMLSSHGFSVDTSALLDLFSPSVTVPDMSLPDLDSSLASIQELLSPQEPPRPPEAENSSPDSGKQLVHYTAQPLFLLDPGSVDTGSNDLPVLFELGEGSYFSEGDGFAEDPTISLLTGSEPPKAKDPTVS
# ETV5, sequence (P41161 whole entry): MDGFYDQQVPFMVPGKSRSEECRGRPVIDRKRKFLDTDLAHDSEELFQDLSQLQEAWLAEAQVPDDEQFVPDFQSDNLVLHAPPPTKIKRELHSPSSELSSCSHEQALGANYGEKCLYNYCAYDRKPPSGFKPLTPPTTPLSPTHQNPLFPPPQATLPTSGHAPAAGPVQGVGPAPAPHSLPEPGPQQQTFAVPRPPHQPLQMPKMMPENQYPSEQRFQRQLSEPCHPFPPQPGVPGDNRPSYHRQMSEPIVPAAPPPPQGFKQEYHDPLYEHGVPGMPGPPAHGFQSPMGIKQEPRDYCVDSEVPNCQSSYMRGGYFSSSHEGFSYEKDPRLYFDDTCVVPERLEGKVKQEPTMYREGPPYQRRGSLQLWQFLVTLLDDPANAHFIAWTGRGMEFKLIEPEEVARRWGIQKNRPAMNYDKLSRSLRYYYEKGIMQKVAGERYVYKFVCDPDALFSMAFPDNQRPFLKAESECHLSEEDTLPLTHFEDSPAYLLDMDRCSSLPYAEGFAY
# CRX, sequence (O43186 whole entry): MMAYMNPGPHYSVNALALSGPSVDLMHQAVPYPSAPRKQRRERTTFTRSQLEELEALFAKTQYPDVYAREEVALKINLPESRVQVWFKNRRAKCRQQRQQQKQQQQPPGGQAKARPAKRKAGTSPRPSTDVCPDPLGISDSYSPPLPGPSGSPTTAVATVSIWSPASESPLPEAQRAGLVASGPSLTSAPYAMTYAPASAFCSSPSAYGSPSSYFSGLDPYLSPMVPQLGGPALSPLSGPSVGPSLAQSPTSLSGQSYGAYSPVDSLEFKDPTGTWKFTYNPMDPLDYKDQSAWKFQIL
sequence,measurement,setting,value
TCCTAC,binding signal,FEV,"1.4 fold enrichment (6-mer frequency, TF over GST control)"
same,binding signal,ETV5,"1.51 fold enrichment (6-mer frequency, TF over GST control)"
same,binding signal,HSF1,"1.21 fold enrichment (6-mer frequency, TF over GST control)"
same,binding signal,SPIC,"1.54 fold enrichment (6-mer frequency, TF over GST control)"
same,binding signal,ELF4,"1.41 fold enrichment (6-mer frequency, TF over GST control)"
same,binding signal,ELK4,"1.29 fold enrichment (6-mer frequency, TF over GST control)"
same,binding signal,ETV2,"1.59 fold enrichment (6-mer frequency, TF over GST control)"
same,binding signal,ELF3,"1.16 fold enrichment (6-mer frequency, TF over GST control)"
same,binding signal,CRX,"1.31 fold enrichment (6-mer frequency, TF over GST control)"
same,binding signal,ETV1,"1.39 fold enrichment (6-mer frequency, TF over GST control)"
